AmpC inh detg: qHTS Inhibitors of AmpC Beta-Lactamase (assay with detergent) | 370,000 compounds, 0.041% hits | P00811 | AmpC hydrolysis of nitrocefin, absorbance 480 nm, 0.01% Triton | Potency, µM (top dose mostly 114 µM), for the others: at the top dose activity change, negative = inhibition, most hits filed as inhibitors | AID 485294, 2010;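 further: 0% = no-compound wells and -100% = no-enzyme wells; nearly all actives have a fitted effect of over 25% in size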
Target sequence (P00811 whole entry, looked up): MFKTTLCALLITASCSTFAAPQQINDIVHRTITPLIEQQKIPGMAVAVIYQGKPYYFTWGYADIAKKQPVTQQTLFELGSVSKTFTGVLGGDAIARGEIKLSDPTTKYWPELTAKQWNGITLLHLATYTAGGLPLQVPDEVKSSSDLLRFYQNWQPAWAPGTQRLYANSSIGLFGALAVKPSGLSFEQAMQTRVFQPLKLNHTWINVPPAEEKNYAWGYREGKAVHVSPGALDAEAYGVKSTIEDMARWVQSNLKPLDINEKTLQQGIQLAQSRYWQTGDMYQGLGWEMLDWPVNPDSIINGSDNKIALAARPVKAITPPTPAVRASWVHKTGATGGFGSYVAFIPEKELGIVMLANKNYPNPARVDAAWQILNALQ
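AmpC (5.3 nM in the dispensed reagent) in 20 mM phosphate pH 7.0 with 0.01% (detergent screen) or 0.0001% Triton X-100 was preincubated with compounds for 15 min at room temperature. Nitrocefin was then added from an 800 uM solution, and hydrolysis was followed at 480 nm.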
AmpC inh no detg: qHTS Inhibitors of AmpC Beta-Lactamase (assay without detergent) | 330,000 compounds, 0.52% hits | Potency, µM (series often up to 57.1 µM), without a hit: at the top dose activity change, negative = inhibition, hits mostly inhibitors | AmpC nitrocefin hydrolysis, absorbance 480 nm, 0.0001% Triton | P00811;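 further: plate controls were no compound for no effect and no enzyme for full effect; nearly all actives have a fitted effect of over 20% in size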
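AmpC (5.3 nM in the dispensed reagent) in 20 mM phosphate pH 7.0 with 0.01% (detergent screen) or 0.0001% Triton X-100 was preincubated with compounds for 15 min at room temperature. Nitrocefin was then added from an 800 uM solution, and hydrolysis was followed at 480 nm.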
Giardia FBPA inh: qHTS Assay for Inhibitors of Fructose-1,6-bisphosphate Aldolase from Giardia Lamblia; purified Giardia FBPA; A8B2U2; AID 2451, 2010; Potency, µM (top dose mostly 59.6 µM), without a hit: at the highest dose activity, negative = inhibition, actives largely listed as inhibitors; 290,000 compounds, 0.71% hits; further: nearly all actives have a fitted effect of over 55% in size
Target sequence (A8B2U2 whole entry, looked up): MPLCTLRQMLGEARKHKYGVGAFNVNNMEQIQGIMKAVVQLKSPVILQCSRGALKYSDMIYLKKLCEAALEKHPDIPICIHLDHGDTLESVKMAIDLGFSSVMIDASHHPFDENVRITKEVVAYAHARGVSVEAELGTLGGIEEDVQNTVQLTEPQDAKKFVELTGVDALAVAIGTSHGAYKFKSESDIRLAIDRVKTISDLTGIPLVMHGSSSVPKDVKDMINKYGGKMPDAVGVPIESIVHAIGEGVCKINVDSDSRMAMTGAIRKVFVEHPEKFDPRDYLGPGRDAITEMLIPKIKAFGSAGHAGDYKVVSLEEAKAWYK
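40 nM FBPA preincubated 10 min at RT with compound (up to 57.5 uM final), then substrate plus GAPDH/TPI/NAD/arsenate coupling and diaphorase/resazurin added. Fluorescence read after 20 min at RT, 525/598 nm.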
AMA1 RON2 block: qHTS for Inhibitors of AMA1-RON; Towards Development of Antimalarial Drug Lead: Primary Screen; Plasmodium falciparum AMA1 (3D7) - RON2 peptide interaction; AlphaScreen AMA1-biotinylated RON2 peptide binding; Potency, µM (highest dose often 58.2 µM), without a hit: at the top dose activity change, negative = inhibition, actives largely listed as inhibitors; 360,000 compounds, 0.2% hits; AID 720542, 2013;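 further: 0% = vehicle wells and -100% = peptide control; nearly all actives have a fitted effect of over 45% in size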
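AMA1 (3D7) with his tag at 25 nM final met compounds first, then biotinylated RON2 peptide at 25 nM; detection used donor plus acceptor beads, 10 µg/mL apiece, read by AlphaScreen after 30 min at room temperature.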
The depositor's hits bear a star; ? = inconclusive; · = not tested or not shown; ! = not active in a repeat; [ ] = remark or other dose. Sampled rows, rich in hits. Any-hit rate of the full collection: about 1.1%. The call rests on the fitted dose curve; in most records, active means well fitted curve in the direction sought with a large enough effect; inconclusive means small, poorly fitted or top-dose-only effect, or another doubt; inactive means no such curve, though single readings can be large; an effect the other way counts as inactive or inconclusive. Unless noted, on the % scale 0 is the no-effect control and ±100 the full control effect; potency means the concentration at half of the fitted maximal effect.

SMILES	AmpC inh detg	AmpC inh no detg	Giardia FBPA inh	AMA1 RON2 block
COc1ccc(-c2ccc(C3C4C=CCC(C)C4C(=O)N3Cc3ccccc3)c(F)c2)cc1C (centres undefined)	·	·	-1%	·
COCCCNC(=O)CC1Oc2ccccc2NC1=O (centres undefined)	?	10µM*	6%	20%
Nc1ccc2ncccc2c1	-1%	-8%	2.2µM*	18%
Cc1ccc(OCCn2c(C3CC(=O)N(Cc4ccccc4)C3)nc3ccccc32)cc1 (centres undefined)	?	45µM*	-11%	-11%
O=C(NCc1ccccc1Cl)[C@@H]1CCCN1S(=O)(=O)c1ccc(Cl)cc1	·	-9%	·	-3%
O=C(CN(c1ccc(Cl)cc1)S(=O)(=O)c1ccc(Cl)c([N+](=O)[O-])c1)NCCc1ccc(F)cc1	-3%	32µM*	1%	-4%
Cc1[nH]nc2c1C(c1ccc(F)cc1)C(C#N)=C(N)O2 (centres undefined)	-3%	-18%	2%	-1%
CCCCC(=O)Nc1sc2c(c1-c1nc3ccccc3s1)CCN(C(C)=O)C2	?	0.5µM*	-15%	·
O=c1cc(-c2ccccc2)oc2c(O)c(O)ccc12	·	·	7.9µM*	·
O=C(/C=C/c1ccc(Br)cc1)c1ccc(NC2=NCCCS2)cc1	1%	14µM*	-11%	-28%
COc1ccc(N=C2C(=Nc3ccc(OC)cc3)N(c3ccc(OC)cc3)C(=S)N2C)cc1	2%	11%	-20%	6.7µM*
O=C(Cc1ccc(S(=O)(=O)N2CCOCC2)s1)Nc1nc2c(s1)CCCC2	-3%	-33%	16µM*	-1%
COc1ccc(/C=C2\SC(c3ccc(C)cc3)=NC2=O)cc1OC	4%	-15%	?	90%
CCN(Cc1ccccc1)c1cc2c(c3c1ccn3C)C1CCC2C1 (centres undefined)	·	·	·	20µM*
CCCCn1c(=O)c(C=Nc2ccc(Cl)cc2)c(O)n(Cc2ccco2)c1=O	-14%	-26%	4%	7%
Cc1ccccc1-c1ccnc2c(-c3ccc(F)cc3)c(C)nn12	-3%	·	·	·
O=c1[nH]c(=O)n(CCC2=CCCCC2)c(O)c1/C=N/Nc1cccc2ccccc12	4%	28µM*	-28%	21%
CC1(C)CC(=O)C2=C(C1)OC(N)=C(C#N)C2Cc1ccccc1 (centres undefined)	-3%	0.32µM*	0%	2%
CC(=Nc1ccccc1O)c1sc2ccccc2c1O	-5%	7.1µM*	-12%	65%
Cc1cc(S(=O)(=O)n2ccnc2C(C)C)cc([N+](=O)[O-])c1C	-4%	·	·	·
S=c1[nH]nc(-c2cc(-c3ccco3)[nH]n2)n1-c1cccc2ccccc12	-13%	18µM*	-29%	-6%
O=S(=O)(Nc1cc(O)cc2cccnc12)c1ccc(Br)s1	·	·	3.2µM*	·
CCOc1cc(/C=C2\SC(=O)N=C2N)ccc1O	-6%	-40%	4%	3%
CCCCCCCCSC1=CC(=O)C(OC)=C(OC)C1=O	·	·	·	7.9µM*
CC(Sc1ccc(Cl)cc1)C(=O)N(C)CC(=O)Nc1ccc(N2CCOCC2)cc1 (centres undefined)	-5%	20%	·	-4%
SMILES	AmpC inh detg	AmpC inh no detg	Giardia FBPA inh	AMA1 RON2 block
Cc1ncc(CO)c(/C=N/NC(=O)c2cc(Br)ccc2O)c1O	-12%	-27%	19%	4µM*
Cc1nc(N2CCOCC2)c2nc(-c3ccccc3)n(CC3CCN(C)CC3)c2n1	·	·	-6%	·
Cc1ccc(C(=O)NN2C(=O)CSC2=S)cc1	2%	-47%	-5%	17%
O=[N+]([O-])c1ccc(N/N=C/c2c[nH]c3ccccc23)cc1	0%	-51%	0%	-10%
CCc1ccc(Nc2nnc(SCC(=O)Nc3sccc3C(N)=O)s2)cc1	5%	16µM*	1%	13%
CN(C)[C@@H]1C(=O)C(C(N)=O)=C(O)[C@@]2(O)C(=O)C3=C(O)c4c(O)cccc4[C@@](C)(O)C3[C@H](O)C12 (some centres undefined)	?	-33%	·	1.4µM*!
CCCOc1ccc(C2C(C(=O)/C=C/c3ccco3)=C(O)C(=O)N2CCN2CCOCC2)cc1OC (centres undefined)	-4%	92%	7.9µM*	-18%
COc1ccc(OC)c(NC(=O)C(C)SCc2nc3sc(C)c(C)c3c(=O)[nH]2)c1 (centres undefined)	3%	-20%	·	19%
Cc1cccc(C(=O)Nc2cccc(NC(=O)c3ccccc3)c2)c1	3%	22µM*	-4%	-10%
Cc1ccc(N=C2C(=O)Nc3ccccc32)cc1	-5%	-17%	-12%	-11%
CCN(CC(=O)Nc1c(F)cccc1F)C(=O)c1cccc(S(=O)(=O)N2CCc3ccccc3C2)c1	-16%	1%	·	8%
CCN(CC(=O)NCc1cccs1)S(=O)(=O)c1cccc(Br)c1	2%	-6%	·	1%
O=c1[nH]c(=S)n(C2CC2)c(O)c1/C=N/Nc1cccc2ccccc12	-1%	-24%	?	37%
CC1CN(C(=O)c2cc3c(=O)n4ccccc4nc3n2C)CC(C)O1 (centres undefined)	2%	-2%	·	11µM*
CC(C)=CCC1=C(OCC(=O)O)C(=O)c2ccccc2C1=O	8%	-35%	1.3µM*	-2%
CC/C(=N\Nc1ccccc1[N+](=O)[O-])c1ccc(O)cc1	-2%	-44%	-12%	16µM*
Cc1ccc(-c2nc3cnccn3c2Nc2ccc3c(c2)OCO3)o1	?	2.8µM*	4%	-18%
CCOC(=O)c1c(NC(=O)c2nc(SC)ncc2Cl)sc(C)c1C	3%	·	·	·
O=C(CCS(=O)(=O)c1ccccc1)N(Cc1cccnc1)c1nc2c(Cl)cccc2s1	0%	·	·	·
CN(Cc1ccccc1)C(=S)NC(=O)c1ccc(-c2ccccc2)cc1	-3%	-32%	25%	60%
CCCN1CCc2cccc3c2C1Cc1ccc(O)c(O)c1-3 (centres undefined)	·	·	13µM*	·
O=C1C=C(Nc2ccccc2)c2ccccc2C1=O	?	-27%	?	-2%
N#CCCN1CCN(S(=O)(=O)c2ccc(S(=O)(=O)NCc3ccccc3)cc2)CC1	?	10µM*	0%	-1%
COc1cc(C2C(C(C)=O)=C(O)C(=O)N2CCN2CCOCC2)ccc1O (centres undefined)	-12%	-22%	-16%	1%
O=c1c2ccccc2nc(/C=C/c2cccnc2)n1Cc1ccccc1	-6%	26%	-4%	32µM*
C[C@H](N)[C@H](O)c1ccc(O)c(O)c1	·	·	7.1µM*	·
CCc1c2c(nc3ccc(OC)cc13)COC2	·	·	-29%	·
CCOC(=O)Cc1csc(NC(=O)CCC(=O)O)n1	-2%	3%	4%	6%
O=C1C(=O)N(C2CCN(C(=O)c3ccc(Cl)cc3)CC2)CCN1Cc1ccc(F)cc1	4%	·	·	·
